TDP1 cell CPT: qHTS for Inhibitors of human tyrosyl-DNA phosphodiesterase 1 (TDP1): qHTS in cells in presence of CPT. chicken DT40 Tdp1-/-;hTDP1 cells + 20 nM CPT, ATP luminescence, 48 h. Potency, µM (series often up to 46.2 µM), inactives show at the highest dose activity change, negative = growth inhibition, actives largely listed as inhibitors. actives 12% (n = 420,000); note: potency is the fitted concentration of half-maximal effect; nearly all actives have a fitted effect of over 55% in size
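Cell growth measured by CellTiter-Glo luminescence after a minimum 48 h, 37 C compound exposure with 20 nM CPT in Tdp1-knockout DT40 cells stably expressing hTDP1, seeded 400/well; qHTS titration format.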
ALOX12 inh: Primary qHTS assay for inhibitors of human arachidonate 12S-lipoxygenase (ALOX12): Round 2; Polyunsaturated fatty acid lipoxygenase ALOX12 (Homo sapiens), P18054; AID 1671190, 2021; Potency, µM (top dose mostly 108 µM), without a hit: at the highest dose activity change, negative = inhibition, usual class: inhibitors; actives 1.1% (n = 580,000); purified 12hLO, xylenol orange hydroperoxide absorbance; note: potency is the fitted concentration of half-maximal effect
Target sequence (P18054 whole entry, looked up): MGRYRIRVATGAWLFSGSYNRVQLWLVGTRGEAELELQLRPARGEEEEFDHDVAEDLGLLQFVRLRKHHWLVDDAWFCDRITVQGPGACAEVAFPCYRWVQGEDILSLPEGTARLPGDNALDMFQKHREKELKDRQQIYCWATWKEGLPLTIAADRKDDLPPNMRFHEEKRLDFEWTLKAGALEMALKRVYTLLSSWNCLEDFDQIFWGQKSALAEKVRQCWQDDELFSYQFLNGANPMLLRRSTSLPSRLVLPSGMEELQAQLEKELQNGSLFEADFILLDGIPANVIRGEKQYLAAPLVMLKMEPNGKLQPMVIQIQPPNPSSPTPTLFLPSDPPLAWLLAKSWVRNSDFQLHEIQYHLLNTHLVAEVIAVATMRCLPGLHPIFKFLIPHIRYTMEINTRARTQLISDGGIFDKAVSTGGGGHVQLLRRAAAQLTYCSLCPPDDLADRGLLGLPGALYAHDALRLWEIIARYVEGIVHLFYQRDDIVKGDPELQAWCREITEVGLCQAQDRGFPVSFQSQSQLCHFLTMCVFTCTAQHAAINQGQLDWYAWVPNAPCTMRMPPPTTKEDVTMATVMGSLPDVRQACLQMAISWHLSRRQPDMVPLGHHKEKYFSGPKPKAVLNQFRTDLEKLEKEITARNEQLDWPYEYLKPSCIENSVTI
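Purified human 12hLO at 150 nM in 25 mM Hepes, 0.01% Triton X-100, pH 7.0, preincubated 15 min at room temperature with compound. Reaction started with 40 uM arachidonic acid, 30 min at room temperature. Hydroperoxide measured by Fe-xylenol orange, 573/405 nm absorbance ratio.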
IL1B secr inh: qHTS for Inhibitors of Inflammasome Signaling: IL-1-beta AlphaLISA Primary Screen; THP-1 LPS/ATP IL-1B secretion, AlphaLISA, 16 h; stronger effect = lower value; activity change, % at 57.5 µM; actives 4.7% (n = 360,000); AID 743279, 2014; in the data active = activity change below about -50%; inconclusive = mostly about -30% to -49%
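THP-1 cells pretreated 1 hr with compounds (up to 57.5 uM final), then stimulated with LPS (250 ng/mL final) plus ATP (1.25 mM final); secreted IL-1B measured by AlphaLISA after 16 hr, decreased signal indicating inhibition.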
TDP1 cell noCPT: qHTS for Inhibitors of human tyrosyl-DNA phosphodiesterase 1 (TDP1): qHTS in cells in absence of CPT. DT40 Tdp1-/- hTDP1 cells, no CPT, ATP luminescence, 48 h. Potency, µM (highest dose often 46.2 µM), inactives show top-dose activity change, negative = growth inhibition, most hits filed as inhibitors. actives 15% (n = 420,000). AID 686978, 2013; note: potency is the fitted concentration of half-maximal effect; nearly all actives have a fitted effect of over 55% in size
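Seeded 400 DT40-hTDP1 cells/well (vehicle DMSO, no 20 nM CPT); pinned compounds; ≥48 hr at 37 °C; CellTiter-Glo luminescence as viability measure.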
HT1080 IDH1KD tx: qHTS for induction of synthetic lethality in tumor cells producing 2HG: qHTS for the HT-1080-IDH1KD cell line; HT-1080 IDH1 knockdown viability, ATP luminescence, 48 h; Potency, µM (top dose mostly 46.1 µM), inactives show top-dose activity, negative = toxicity, actives largely listed as cytotoxic; actives 2% (n = 360,000);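 note: potency is the fitted concentration of half-maximal effect; 0% = DMSO wells and -100% = cell-free medium wells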
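CellTiter-Glo luminescence after 48 h compound exposure at 37 degrees C of IDH1-knockdown HT-1080 cells in 5% FBS RPMI. %Activity scaled between DMSO wells and cell-free media wells, with curves fitted and assigned curve classes.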
HT1080-NT tox: qHTS for induction of synthetic lethality in tumor cells producing 2HG: qHTS for the HT-1080-NT fibrosarcoma cell line | HT-1080-NT fibrosarcoma viability, CellTiter-Glo ATP luminescence, 48 h | Potency, µM (doses to about 46.1 µM), inactives show at the highest dose activity, negative = less viability, hits mostly cytotoxic | actives 1.6% (n = 360,000);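 note: NT is the 2HG producing partner of a matched IDH1 knockdown line; potency is the fitted concentration of half-maximal effect; 0% = DMSO-treated cells and -100% = media-only wells without cells; nearly all actives have a fitted effect of over 55% in size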
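A 48-hour cytotoxicity screen used HT-1080-NT cells plated 2 hours before compound delivery. ATP-based CellTiter-Glo luminescence measured viability, normalized to DMSO and no-cell controls.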
An asterisk follows results filed as active; ? = inconclusive; / = not tested or not shown; [ ] = remark or other dose. Only a selection was taken, and hits are over-represented in it overall. Unless noted, calls come from the whole dose curve; as a rule, active = well fitted curve in the direction sought with a large enough effect; inconclusive = small, poorly fitted or top-dose-only effect, or another doubt; inactive = no such curve, though single readings can be large; an effect the other way counts as inactive or inconclusive. Unless noted, % is set by controls: 0 for no effect and ±100 for the full control effect.

SMILES | TDP1 cell CPT | ALOX12 inh | IL1B secr inh | TDP1 cell noCPT | HT1080 IDH1KD tx | HT1080-NT tox
Fc1ccccc1NC(=S)Nc1ccc(Br)cc1 | 14.6µM* | -29.1% | -58.3* | 23.1µM* | 1.2% | -3.9%
c1csc(CNc2ccn3nc(-c4ccc(OCCN5CCOCC5)cc4)cc3n2)c1 | 20.6µM* | 4.9% | -14.1 | 16.4µM* | ? | ?
CN1C(=O)CC(Sc2ccccc2C(=O)O)C1=O (configuration not stated) | -22.9% | -26.4% | 12.4 | -6.2% | -9.2% | 5.1%[9.24 µM]
Cc1cc(OCC(=O)Nc2ccc3nsnc3c2)cc(C)c1Cl | / | 84.8% | / | / | / | /
CN(C)CCCn1c(=O)n(Cc2ccco2)c(=O)c2c3c(sc21)CCCCC3 | ? | 8.1% | / | ? | ? | ?
O=C(O)c1cc(NC/C=C/c2ccccc2)ccc1N1CCOCC1 | / | 7.3% | / | / | / | /
Cc1ccc(NS(=O)(=O)c2ccc(C(=O)N3CC(C)CC(C)C3)cc2)cc1 (configuration not stated) | 20.6µM* | -25.3% | 21.5 | 16.4µM* | -28.2% | -0.1%
CCCCCCCCN1C(=O)[C@H](CC(=O)NCc2cccc3ccccc23)C[C@@]2(C(=O)OC)CC(C)(C)CC=C12 | -66.7% | -1.6% | 0.3 | 11.6µM* | ? | ?
CCc1ccc(NC(=O)CCCn2nc(CC)n3c(cc4occc43)c2=O)cc1 | ? | 4.3% | -1.3 | -20.7% | -5.7% | 7.7%
CCN(CC)C(=O)CSc1nnc(COc2ccccc2)n1N | -11.9% | -1.1% | -3.4 | -14.4% | -4.3% | -1.8%
CCOC(=O)[C@]12CCCC=C1N(Cc1ccc(Cl)cc1Cl)C(=O)[C@H](CC(=O)NCc1cccs1)C2 | ? | -10.0% | -28.8 | ? | ? | ?
CC(=O)c1cccc(NC(=O)C(C)OC(=O)c2ccc(S(C)(=O)=O)c([N+](=O)[O-])c2)c1 (configuration not stated) | 2.24µM* | / | / | 3.16µM* | / | /
CC1=N/C(=C\c2ccc([N+](=O)[O-])cc2)C(=O)N1c1ccc(Br)c(C)c1 | 11.6µM* | -7.8% | -19.5 | 5.8µM* | 1.0% | -1.7%
O=c1c2nncn2c2cccnc2n1CCNc1ncc(C(F)(F)F)cc1Cl | -4.1% | 3.9% | -16.1 | -14.9% | 3.0% | -16.3%
Cc1ccc(C(=O)c2c(NC(=O)CSc3nnc(N)s3)sc3c2CCCC3)cc1 | ? | ? | -71.5* | ? | -11.8% | -6.7%
O=C(O)c1ccccc1C=NNc1ccccn1 | -0.3% | ? | -2.0 | 0.4% | 10.2% | 8.1%
Cc1ccc(C(C)C)c(OCc2n[nH]c(=S)o2)c1 | -12.6% | ? | 33.4 | -24.3% | 1.3% | -6.0%
Cn1c(=O)c(C2=NN(S(C)(=O)=O)C(c3ccco3)C2)c(-c2ccccc2)c2cc(Cl)ccc21 (configuration not stated) | / | -27.3% | / | / | / | /
N#C/C(=C\c1cccn1-c1ccc(Br)cc1)c1ccc(F)cc1 | / | -28.2% | / | / | / | /
O=C(/C=C/c1ccccc1)CC(=O)c1ccccc1O | ? | 1.3% | -14.7 | 18.4µM* | 5.6% | -17.2%
O=C(CCc1nc2ccccc2c(=O)[nH]1)Nc1ccc(N2CCCCC2)cc1 | -1.5% | 0.0% | -5.3 | -20.5% | -1.0% | 0.0%
COc1ccc(Cn2c(C3CCN(C(=O)Cc4ccc(F)cc4)CC3)n[nH]c2=O)cc1 | / | 21.9% | / | / | / | /
O=C(c1cccc(F)c1)N1CCC2(CC1)CN(c1ccccn1)C2 | 14.6µM* | -10.1%[57.4 µM] | / | ? | / | /
Cc1cc(C)c(C(=O)COC(=O)c2cccc(S(=O)(=O)NCc3ccccc3)c2)cc1C | ? | 9.2% | 22.5 | 16.4µM* | -2.2% | -9.7%
CCn1c(=O)c([N+](=O)[O-])c(NCCN(C)C)c2ccccc21 | 39.3% | -2.0% | -19.9 | 11.8% | -1.3% | 7.6%
SMILES | TDP1 cell CPT | ALOX12 inh | IL1B secr inh | TDP1 cell noCPT | HT1080 IDH1KD tx | HT1080-NT tox
COc1ccc(NC(=O)Cn2c(N3CCN(c4ccccc4)CC3)nc(C)cc2=O)cc1 | / | -5.9% | / | / | / | /
COC(=O)Cn1cc(C(=O)c2ccco2)c2ccccc21 | -14.5% | -24.1% | 6.3 | -3.4% | -9.3% | -1.2%
C=CCC[C@@H](Cc1ccc(F)cc1)C(=O)OC[C@H](Cc1c[nH]c2ccccc12)NC(=O)[C@@H](CC=C)CC(=O)N[C@@H](CO)Cc1ccccc1 | 20.6µM* | -16.5% | -3.0 | ? | -0.7% | -2.3%
COc1ccccc1CNC(=O)c1oc2c(c1C)-c1nn(Cc3ccc(Cl)cc3)cc1CC2 | 16.4µM* | ? | / | 20.6µM* | / | /
CCOc1ccc(NC(=O)c2ccc(NC(=S)NC3CCCCC3)cc2)cc1 | 20.6µM* | 0.0% | -23.8 | ? | ? | -22.1%
CCn1c2ccccc2c2nc3ccccc3nc21 | ? | / | -12.2 | 18.4µM* | -16.5% | -16.8%
